Assay outcomes deposited in PubChem BioAssay by National Center for Advancing Translational Sciences (NCATS).
Compounds with a hit are over-represented: about 19% of the library has one in this group of screens.
DT40 TDP1 no CPT – qHTS for Inhibitors of human tyrosyl-DNA phosphodiesterase 1 (TDP1): qHTS in cells in absence of CPT. hit rate 15% among 420,000. DT40 Tdp1-/- hTDP1 cells, no CPT, ATP luminescence, 48 h. Potency, µM (titrated, usually from 46.2 µM), for inactives: top-dose activity change, negative = growth inhibition, actives largely listed as inhibitors; note: potency is the fitted concentration of half-maximal effect; nearly all actives have a fitted effect of over 55% in size
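A cellular qHTS used chicken DT40 cells lacking endogenous Tdp1 but carrying stably transfected human TDP1. Compounds were applied without camptothecin, and cell growth kinetics were judged by ATP-dependent luminescence after ≥48 hr.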
TDP1 cell CPT – qHTS for Inhibitors of human tyrosyl-DNA phosphodiesterase 1 (TDP1): qHTS in cells in presence of CPT | chicken DT40 Tdp1-/-;hTDP1 cells + 20 nM CPT, ATP luminescence, 48 h | Potency, µM (top dose mostly 46.2 µM), for inactives: top-dose activity change, negative = growth inhibition, actives largely listed as inhibitors | hit rate 12% among 420,000 | AID 686979, 2013; note: potency is the fitted concentration of half-maximal effect; nearly all actives have a fitted effect of over 55% in size
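Chicken DT40 Tdp1-/- cells stably complemented with human TDP1 were seeded at 400 cells/well in medium containing 20 nM camptothecin, exposed to pin-transferred compounds, and grown at 37 °C for at least 48 hr. Viability was read as ATP luminescence.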
IL1B secr inh – qHTS for Inhibitors of Inflammasome Signaling: IL-1-beta AlphaLISA Primary Screen | THP-1 LPS/ATP IL-1B secretion, AlphaLISA, 16 h; hits give low values | activity change, % at 57.5 µM | hit rate 4.7% among 360,000 | AID 743279, 2014; in the data active = activity change below about -50%; inconclusive = mostly about -30% to -49%
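THP-1 cells pretreated 1 hr with compounds (up to 57.5 uM final), then stimulated with LPS (250 ng/mL final) plus ATP (1.25 mM final); secreted IL-1B measured by AlphaLISA after 16 hr, decreased signal indicating inhibition.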
ELG1 repair inh – qHTS screen for small molecules that inhibit ELG1-dependent DNA repair in human embryonic kidney (HEK293T) cells expressing luciferase-tagged ELG1 | AID 504467, 2011 | hit rate 2.3% among 330,000 | Potency, µM (highest dose often 46.1 µM), for inactives: at the top dose activity change, negative = inhibition, hits mostly inhibitors | HEK293T ELG1-luciferase reporter, luminescence, 16 h; DNA damage induced by 5-fluorouridine; note: potency is the fitted concentration of half-maximal effect; nearly all actives have a fitted effect of over 55% in size
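Cells (2,000 per well) received 5-fluorouridine plus test compound or DMSO and were incubated 16 hr at 37 °C, 5% CO2. Luciferase activity was read by luminescence 30 min after ONE-Glo addition; signal suppression marked inhibition of damage-induced ELG1 function.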
HT1080 IDH1KD tx – qHTS for induction of synthetic lethality in tumor cells producing 2HG: qHTS for the HT-1080-IDH1KD cell line. Potency, µM (doses to about 46.1 µM), without a hit: top-dose activity, negative = toxicity, usual class: cytotoxic. AID 686971, 2013. hit rate 2% among 360,000. HT-1080 IDH1 knockdown viability, ATP luminescence, 48 h;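 note: potency is the fitted concentration of half-maximal effect; 0% = DMSO wells and -100% = cell-free medium wells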
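Using the IDH1-knockdown HT-1080 line run in the same batch and compound series as the NT line, viability after 48 h at 37 °C was determined by CellTiter-Glo luminescence and expressed as % activity.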
HT1080-NT tox – qHTS for induction of synthetic lethality in tumor cells producing 2HG: qHTS for the HT-1080-NT fibrosarcoma cell line; HT-1080-NT fibrosarcoma viability, CellTiter-Glo ATP luminescence, 48 h; Potency, µM (highest dose often 46.1 µM), inactives show top-dose activity, negative = less viability, hits mostly cytotoxic; hit rate 1.6% among 360,000;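 note: NT is the 2HG producing partner of a matched IDH1 knockdown line; potency is the fitted concentration of half-maximal effect; 0% = DMSO-treated cells and -100% = media-only wells without cells; nearly all actives have a fitted effect of over 55% in size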
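Viability by CellTiter-Glo luminescence after 48 h compound exposure at 37C of HT-1080-NT cells (750/well, RPMI, 5% FBS). % activity scaled between DMSO wells and medium-only wells, then curve-fitted and categorized by curve class.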
Numbers without * were called inactive; ? = inconclusive; . = not tested or not shown; [ ] = dose if it differs, or a comment. Unless noted, calls come from the whole dose curve; as a rule, active = well fitted curve in the direction sought with a large enough effect; inconclusive = small, poorly fitted or top-dose-only effect, or another doubt; inactive = no such curve, though single readings can be large; an effect the other way counts as inactive or inconclusive. Unless noted, % is set by controls: 0 for no effect and ±100 for the full control effect.

SMILES | DT40 TDP1 no CPT | TDP1 cell CPT | IL1B secr inh | ELG1 repair inh | HT1080 IDH1KD tx | HT1080-NT tox
CCOCCCNC(=O)c1cnc2sc(N3CCCCC3)nn2c1=O | 1% | -13% | . | . | . | .
CCc1nc2c(OCCn3cccc3)cccn2c1N(C=O)Cc1ccccc1 | ? | ? | 8 | . | 0% | 21%
Cc1c(Cl)cccc1NC(=O)CCS(=O)(=O)c1cccc2nsnc12 | ? | 15µM* | . | . | . | .
CN(c1ccccc1)S(=O)(=O)c1cccc(NC(=O)CSc2n[nH]c(N)n2)c1 | 9.2µM* | 9.2µM* | 26 | 21µM* | -20% | -5%
Oc1ccc(Br)cc1/C=N/n1c(C2CCCCC2)n[nH]c1=S | ? | ? | 0 | ? | 21% | 22%
CS(=O)(=O)c1ccccc1-c1nc(-c2ccc(C(F)(F)F)cc2)no1 | 16µM* | ? | ? | ? | -3% | -5%
CCCCCCCn1ccc(=N)cc1 | 0.52µM* | 0.52µM* | ? | ? | ? | ?
C[N+](C)=C1SCC(C)(/C=N/O)S1 (stereo not given) | -23% | -5% | 19 | 4% | 12% | 21%
COc1ccccc1C1CN(CCNC(=O)c2cnsn2)Cc2ccccc2O1 (stereo not given) | -57% | -7%[9.04 µM] | . | . | . | .
CCCCCCN1C[C@H](n2cc(C3CC3)nn2)[C@@H](O)C[C@@H]1c1ccc(OC)cc1 | 21µM* | ? | 3 | . | 2% | -1%
Cc1cc(-c2ccc(S(=O)(=O)Nc3ccc(Cl)cc3C)cc2)on1 | 3.3µM* | 4.6µM* | . | . | . | .
COc1ccc(-c2oc3ccccc3c2C#CC(C)(C)O)cc1 | -29% | ? | -3 | 13µM* | -7% | -21%
COCCn1c(SCC(=O)c2ccc3c(c2)OCCO3)nnc1-c1ccoc1C | 10µM* | 15µM* | 21 | 4% | 0% | 3%
O=c1cc(/C=C/c2c(F)cccc2Cl)[nH]c2ccccc12 | ? | ? | 18 | ? | 18% | 16%
CCCCC(=O)N(C)c1c(C)nc2ccc(C(=O)N3CCNC(=O)C3)cn12 | -14% | -12% | 15 | . | 14% | 23%
COc1ccc(N2CCN(S(=O)(=O)c3ccc4c(c3)CC(C)N4C(C)=O)CC2)cc1 (stereo not given) | ? | 6.5µM* | . | . | . | .
CC(=O)c1cc(-c2ccccc2)n(CC(=O)NCc2ccccc2C)c1C | -6% | ? | . | . | . | .
Cn1cnnc1SCC(=O)Nc1cc(C(=O)O)cc(C(=O)O)c1 | 0% | -16% | . | . | . | .
O=C(CN1C(=O)C2C3C=CC(C3)C2C1=O)OCC(=O)c1ccc([N+](=O)[O-])cc1 (stereo not given) | ? | ? | -69* | ? | 1% | 4%
COc1ccc(NC(=O)c2ccc(S(=O)(=O)N(C)c3ccccc3)cc2)cn1 | ? | 15µM* | -30 | 10µM* | -2% | 2%
N#Cc1ccccc1OCC(=O)Nc1ccc2c(c1)OCO2 | -21% | -4% | ? | . | 24% | 16%
CCN1CCN(Cc2c(O)ccc3oc(C)c(C(=O)Nc4cccc(C(F)(F)F)c4)c23)CC1 | ? | 15µM* | . | . | . | .
COc1ccc(-c2nc3cnc(N4CCOCC4)nc3n(CCC#N)c2=O)cc1 | 0% | 10% | . | . | . | .
Cc1ccc2c(Cl)cc(Cl)c(OCC(=O)Nc3cc(S(=O)(=O)N(C)C)ccc3C)c2n1 | 15µM* | 23µM* | ? | ? | -23% | -13%
N#Cc1cc(-c2ccccc2)nc(Oc2ccccc2)n1 | 18µM* | ? | ? | -20% | 3% | -9%
SMILES | DT40 TDP1 no CPT | TDP1 cell CPT | IL1B secr inh | ELG1 repair inh | HT1080 IDH1KD tx | HT1080-NT tox
Cc1ccc(C(=O)/C=C/Nc2cccc(O)c2)cc1 | ? | ? | -9 | ? | ? | 0%
CCN(CC)C(=O)NC(c1ccc(C)c(F)c1)C(Cl)(Cl)Cl (stereo not given) | 16µM* | 16µM* | -4 | -12% | -5% | -1%
O=S(=O)(c1ccc(OC(F)(F)F)cc1)N1CCN(c2nc(-c3ccccc3)nc3ccccc23)CC1 | -20% | -17% | . | . | . | .
CCCn1cc(NC(=O)c2cc(-c3ccccc3)on2)cn1 | 23µM* | ? | 0 | ? | ? | ?
Cc1ccc(NC(=S)N2CCN(Cc3ccc4c(c3)OCO4)CC2)c(C)c1 | -18% | -4% | 5 | . | -8% | -5%
COc1ccc(Cl)cc1NC(=O)CSc1nnc(CN2CCOCC2)n1-c1ccc(Cl)cc1 | 21µM* | 16µM* | 0 | -14% | -26% | 2%[9.24 µM]
CCCCCCCCCCCCCCCCCCOCC(O)CO (stereo not given) | -4% | -23% | . | . | . | .
COc1ccc(-c2nc(CN3CCC(C(=O)NCCCN4CCN(c5ccccc5F)CC4)CC3)c(C)o2)cc1OC | 1.2µM* | ? | . | . | . | .
CCCCN(CC(=O)NC1CCCC1)C(=O)C(=O)Nc1ccc2c(c1)OCCO2 | -29% | 2% | 0 | -6% | 16% | 15%
CCOc1ccc(-n2cc(C(=O)NC(C)C)c3cc(OC)c(OC)cc3c2=O)cc1 | 26µM* | ? | 5 | ? | 0% | -1%
Cc1cc(C(=O)NCCC(c2ccccc2)c2ccccc2)c(C)o1 | ? | 18µM* | -11 | 3% | -25% | -11%
Cc1cccc(C)c1NC(=O)NN=C1CCCCC1 | 10% | -3% | -1 | 2% | 3% | 13%
c1ccc(N=Nc2ccc3cccccc2-3)cc1 | ? | -27% | -93* | . | -21% | -16%
CN(c1ccc(C(=O)N/N=C/c2cccc([N+](=O)[O-])c2)cc1)S(=O)(=O)c1ccccc1 | ? | 8.2µM* | -10 | ? | ? | -21%
COc1ccc(/C=C/c2onc(C)c2S(=O)(=O)N2CCC(C(=O)N3CCC(C)CC3)CC2)cc1 | 16µM* | 16µM* | ? | ? | -25% | -26%
CCc1ccc(S(=O)(=O)c2nnn3c2nc(NCCC(C)C)c2cc(Cl)ccc23)cc1 | 21µM* | ? | . | . | . | .
